DT40 TDP1 CPT: qHTS for Inhibitors of human tyrosyl-DNA phosphodiesterase 1 (TDP1): qHTS in cells in presence of CPT | chicken DT40 Tdp1-/-;hTDP1 cells + 20 nM CPT, ATP luminescence, 48 h | Potency, µM (doses to about 46.2 µM), without a hit: top-dose activity change, negative = growth inhibition, hits mostly inhibitors | hit rate 12% among 420,000 | AID 686979, 2013; note: nearly all actives have a fitted effect of over 55% in size
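Cell growth measured by CellTiter-Glo luminescence after a minimum 48 h, 37 C compound exposure with 20 nM CPT in Tdp1-knockout DT40 cells stably expressing hTDP1, seeded 400/well; qHTS titration format.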
VDR inh: Inhibitors of the vitamin D receptor (VDR): qHTS; VDR-SRC2-3 peptide fluorescence polarization, 2 h; Potency, µM, for the others: max response, negative = inhibition, hits mostly inhibitors; hit rate 0.93% among 400,000; AID 504847, 2011
Target sequence (P11473 whole entry, looked up): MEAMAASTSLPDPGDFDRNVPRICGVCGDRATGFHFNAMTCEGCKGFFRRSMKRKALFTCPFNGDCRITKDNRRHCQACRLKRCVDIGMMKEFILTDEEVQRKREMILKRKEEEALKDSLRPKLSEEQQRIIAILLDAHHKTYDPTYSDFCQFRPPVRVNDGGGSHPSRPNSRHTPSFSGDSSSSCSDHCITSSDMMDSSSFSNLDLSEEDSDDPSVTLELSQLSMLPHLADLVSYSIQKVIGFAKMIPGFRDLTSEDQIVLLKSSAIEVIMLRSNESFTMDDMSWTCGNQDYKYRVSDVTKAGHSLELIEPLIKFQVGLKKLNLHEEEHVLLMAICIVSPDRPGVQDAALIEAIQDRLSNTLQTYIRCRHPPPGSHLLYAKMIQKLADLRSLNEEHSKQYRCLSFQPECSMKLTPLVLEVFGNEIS
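Reagent solutions, kept cold and dark, are dispensed first; compounds are then pinned in at 23 nl, plates briefly spun, and incubated 2 h at ambient temperature. Inhibition of VDR–SRC2-3 peptide binding is read by fluorescence polarization.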
KAT2A inh: qHTS Assay for Inhibitors of GCN5L2; Histone acetyltransferase KAT2A (Homo sapiens), Q92830; GCN5L2 HAT assay, ThioGlo1 CoA-SH fluorescence; Potency, µM (highest dose often 58.9 µM), without a hit: at the highest dose activity change, negative = inhibition, usual class: inhibitors; hit rate 0.21% among 390,000; AID 504327, 2011
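Fluorescence readout, Ex340nm/Em540nm: ThioGlo1 (50uM final) reacts with free CoA thiol released as 20nM GCN5L2 acetylates H3(1-25) peptide (75uM) using acetyl-CoA (70uM). Compound and enzyme sat 15 min beforehand; 20 min room-temperature reaction.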
TDP1 inh: qHTS Assay for Inhibitors of Tyrosyl-DNA Phosphodiesterase (TDP1). Tyrosyl-DNA phosphodiesterase 1 (Homo sapiens), Q9NUW8. recombinant TDP1, AlphaScreen DNA substrate cleavage. Potency, µM (top dose mostly 130 µM), inactives show top-dose activity change, negative = inhibition, most hits filed as inhibitors. hit rate 0.28% among 350,000; note: nearly all actives have a fitted effect of over 40% in size
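Recombinant E. coli-expressed Tdp1 (1 nM) preincubated with compound 15 min at RT, then 5'-biotin/3'-phosphotyrosine-FITC DNA substrate (15 nM) added for 5 min. AlphaScreen beads (10 ug/ml) added, 10 min RT; tyrosine-FITC cleavage read as signal loss.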
TDP1 cell noCPT: qHTS for Inhibitors of human tyrosyl-DNA phosphodiesterase 1 (TDP1): qHTS in cells in absence of CPT; Potency, µM (highest dose often 46.2 µM), without a hit: top-dose activity change, negative = growth inhibition, hits mostly inhibitors; AID 686978, 2013; hit rate 15% among 420,000; DT40 Tdp1-/- hTDP1 cells, no CPT, ATP luminescence, 48 h; note: nearly all actives have a fitted effect of over 55% in size
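Growth kinetics read by CellTiter-Glo luminescence after ≥48 hr at 37 °C. Cells: DT40 Tdp1-/- stably carrying human TDP1, 400 per well, compound exposure in the absence of CPT (DMSO vehicle).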
PLK1 PBD block: qHTS for Inhibitors of PLK1-PDB (polo-like kinase 1 - polo-box domain): Primary Screen. Serine/threonine-protein kinase PLK1 (Homo sapiens), P53350. hit rate 2.8% among 360,000. Plk1 PBD binding of FITC phosphopeptide, fluorescence polarization. Potency, µM, without a hit: max response, negative = inhibition, most hits filed as inhibitors; note: series mostly up to about 57 µM; nearly all actives have a fitted effect of over 65% in size
* hit, by the source's call; ? = inconclusive; nt = not tested or not shown; [ ] = dose if it differs, or a comment. In the library only some 18% were active in any assay of this set; here they are far more common. Calls come from the whole dose curve; as a rule, active = well fitted curve in the direction sought with a large enough effect; inconclusive = small, poorly fitted or top-dose-only effect, or another doubt; inactive = no such curve, though single readings can be large; an effect the other way counts as inactive or inconclusive. % is set by controls: 0 for no effect and ±100 for the full control effect; potency is the fitted concentration of half-maximal effect.

SMILES	DT40 TDP1 CPT	VDR inh	KAT2A inh	TDP1 inh	TDP1 cell noCPT	PLK1 PBD block
Cc1ccc(OCC(=O)Nc2ccccc2C(=O)N2CCCC2)cc1	?	11%	-3%	4%	16µM*	1%
O=C(NCCc1cccc(Cl)c1)c1cccs1	?	8%	-9%	-7%	-25%	-10%
Cc1cc(C)c(NS(=O)(=O)c2ccc3c(c2)NC(=O)CCS3)c(C)c1	?	-2%	-14%	-1%	15µM*	-8%
O=C(O)C[C@@H](O)C(=O)O	-26%	1%	1%	3%	0%	5%
C/C(=N\Nc1nnc(-c2ccccc2)c(-c2ccccc2)n1)c1cccc([N+](=O)[O-])c1	7.3µM*	-6%	-4%	6%	8.2µM*	-2%
CN(C)c1nc(-c2ccccn2)nnc1-c1ccccc1	10µM*	-4%	-5%	10%	15µM*	1%
C=CCC(C)(NCc1ccccc1)c1ccccc1 (centres undefined)	?	?	-1%	-3%	?	21µM*
COc1ccc(-c2c(C#N)c(SCC(=O)Nc3ccc(C)cc3)nc(C)c2C(=O)Nc2ccccc2)cc1	4%	-4%	-5%	2%[2.28 µM]	1%	nt
COc1ccc(C(=O)N2CCC3(CCN(Cc4ccncc4)CC3)CC2)cc1	-2%	-2%	-18%	nt	?	nt
O=C(O)Cc1coc2cc3c(cc12)CCC3	10%	-4%	-7%	-1%	2%	-1%
Cc1cc2ccccc2n1-c1ccc(C(=O)N2CCC(C(=O)NCc3ccccc3Cl)CC2)s1	16µM*	1%	-3%	5%	-97%	nt
O=C1/C(=C\c2ccc(Br)cc2)SC(=S)N1NS(=O)(=O)c1ccccc1	-2%	-1%	-18%	5%	-2%	21µM*
CCN(CC)CCN1C2=C(C(=O)CC(C)(C)C2)C(c2cccc(F)c2)C2=C1CC(C)(C)CC2=O	-28%	3%	-6%	0%	?	-15%
COc1ccc(-c2oc3ccccc3c2C(=O)OCc2ccccc2)cc1	-6%	-20%	-3%	nt	-2%	24µM*
Cc1nnc(-c2ccc(Oc3ccc(Cl)cc3)c([N+](=O)[O-])c2)o1	?	?	-2%	6%	23µM*	21µM*
CSc1cccc(NC(=O)/C=C/c2ccco2)c1	23µM*	-26%	-14%	3%	?	?
COc1cccc(CN2CCC2(C)C(=O)Nc2ccc(C)cc2)c1F (centres undefined)	16µM*	nt	nt	nt	23µM*	4%
COc1ccc(-c2c(C#N)c(SCC(=O)c3cc4ccccc4oc3=O)nc(C)c2C(=O)Nc2ccccc2)cc1	?	-24%	39%	1%	?	-7%
CCOc1ccc(Cl)cc1-c1cc(C(=O)Nc2ccc(F)cc2)[nH]n1	?	nt	nt	nt	16µM*	4%
COc1ccc2c(C)c(Cl)c(=O)oc2c1	-14%	7%	-18%	0%	-13%	-2%
Cc1ccc(C)c(N2CCN(C3(c4ccccc4)C(=O)c4ccccc4C3=O)CC2)c1	-10%	-4%	-14%	0%[12.3 µM]	-23%	nt
CCc1ccccc1OCCSc1nnc(-c2cc(OC)c(OC)c(OC)c2)o1	18µM*	21%	-5%	11%	18µM*	nt
O=C(c1cc(-c2ccccc2)n[nH]1)N1CCc2c([nH]c3ccccc23)C1c1ccccn1 (centres undefined)	18µM*	5%	-16%	9%	21µM*	-4%
Cc1nonc1N1CCN(Cc2cn[nH]c2-c2ccc3c(c2)OCO3)CC1	2%	5%	-3%	3%	-5%	1%
Cc1noc(C)c1CSCC(=O)Nc1cc(S(=O)(=O)N2CCCCC2)ccc1OC(C)C	12µM*	14%	-2%	-1%	23µM*	0%
SMILES	DT40 TDP1 CPT	VDR inh	KAT2A inh	TDP1 inh	TDP1 cell noCPT	PLK1 PBD block
CC(C)(C)CNC(=O)c1cccc2c1C(=O)c1ccc(-c3cc4ccccc4o3)cc1S2(=O)=O	16µM*	-5%	-4%	1%	?	-9%
C=CCN1C(=O)C2(NC(=O)c3ccccc3N2)c2ccccc21 (centres undefined)	18µM*	-4%	20%	5%	?	-4%
Cc1cccc(CN2C(=O)c3ccccc3S(=O)(=O)c3ccc(C(=O)N4CCN(c5cc(C)ccc5C)CC4)cc32)c1	-21%	-10%	-4%	5%	-28%	nt
CCn1c2ccccc2c2cc([N+](=O)[O-])ccc21	9%	-11%	-7%	-1%	-9%	-16%
CN(C)C(CNc1ncnc2sccc12)c1ccccc1 (centres undefined)	-24%	7%	-3%	-2%	?	-7%
Cc1nn(-c2ccc(F)cc2)c(-n2cccc2)c1C(=O)NCCCN1CCN(c2cccc(Cl)c2)CC1	nt	11%	-8%	8%	nt	nt
COc1ccc(OC)c2[nH]c(=O)c(CCNC(=O)Cc3cccs3)cc12	5%	12%	-1%	0%	-2%	-10%
COc1ccc(Nc2ccncc2[N+](=O)[O-])cc1	-23%	-18%	-3%	3%	?	-10%
Cc1ccc(Cn2c(SCC(=O)NCc3ccccc3Cl)nc3ccsc3c2=O)cc1	?	16%	2%	3%	21µM*	nt
O=C(COc1ccc(Cl)cc1)N1N=C(c2cccs2)CC1c1ccco1 (centres undefined)	26µM*	6%	nt	nt	16µM*	-10%
COc1ccccc1N(C)S(=O)(=O)c1ccc(C(=O)Nc2cc(OC)c(OC)c(OC)c2)cc1	16µM*	16%	nt	nt	12µM*	4%
COCCCN1CC(=O)N2C(c3ccccc3)c3[nH]c4ccccc4c3C[C@H]2C1=O (some centres undefined)	8%	-8%	-5%	nt	4%	4%
OCC1(CCc2ccccc2)CCN(C/C=C/c2ccccc2)CC1	-30%	-22%	-5%	nt	-23%	-3%
O=c1[nH]c(/C=C\c2cccnc2)c([N+](=O)[O-])c(=O)[nH]1	?	-11%	-13%	3%	?	27µM*
COc1ccc(OC)c(CNS(=O)(=O)c2cc(CN3C(=O)c4cccnc4C3=O)ccc2OC)c1	-12%	?	-8%	4%	23%	-13%
CC1=CCC2C(=O)N(c3ccc4ccccc4n3)C(=O)C2C1 (centres undefined)	1%	-26%	-9%	6%	-20%	-11%

From PubChem BioAssay
